Screening results: PubChem, National Center for Advancing Translational Sciences (NCATS)
nsP2pro primary: blocks chikungunya virus nsP2 protease peptide cleavage; 31,000 compounds, 1.1% hits; AID 1964107; FRET peptide cleavage, nsP2pro, fluorescence 1 h; Q8JUX6; Potency, µM (top dose mostly 24.9 µM), for inactives: at the highest dose activity change, negative = inhibition, actives largely listed as inhibitors; also: nearly all actives have a fitted effect of over 60% in size
Target sequence (Q8JUX6 whole entry, looked up): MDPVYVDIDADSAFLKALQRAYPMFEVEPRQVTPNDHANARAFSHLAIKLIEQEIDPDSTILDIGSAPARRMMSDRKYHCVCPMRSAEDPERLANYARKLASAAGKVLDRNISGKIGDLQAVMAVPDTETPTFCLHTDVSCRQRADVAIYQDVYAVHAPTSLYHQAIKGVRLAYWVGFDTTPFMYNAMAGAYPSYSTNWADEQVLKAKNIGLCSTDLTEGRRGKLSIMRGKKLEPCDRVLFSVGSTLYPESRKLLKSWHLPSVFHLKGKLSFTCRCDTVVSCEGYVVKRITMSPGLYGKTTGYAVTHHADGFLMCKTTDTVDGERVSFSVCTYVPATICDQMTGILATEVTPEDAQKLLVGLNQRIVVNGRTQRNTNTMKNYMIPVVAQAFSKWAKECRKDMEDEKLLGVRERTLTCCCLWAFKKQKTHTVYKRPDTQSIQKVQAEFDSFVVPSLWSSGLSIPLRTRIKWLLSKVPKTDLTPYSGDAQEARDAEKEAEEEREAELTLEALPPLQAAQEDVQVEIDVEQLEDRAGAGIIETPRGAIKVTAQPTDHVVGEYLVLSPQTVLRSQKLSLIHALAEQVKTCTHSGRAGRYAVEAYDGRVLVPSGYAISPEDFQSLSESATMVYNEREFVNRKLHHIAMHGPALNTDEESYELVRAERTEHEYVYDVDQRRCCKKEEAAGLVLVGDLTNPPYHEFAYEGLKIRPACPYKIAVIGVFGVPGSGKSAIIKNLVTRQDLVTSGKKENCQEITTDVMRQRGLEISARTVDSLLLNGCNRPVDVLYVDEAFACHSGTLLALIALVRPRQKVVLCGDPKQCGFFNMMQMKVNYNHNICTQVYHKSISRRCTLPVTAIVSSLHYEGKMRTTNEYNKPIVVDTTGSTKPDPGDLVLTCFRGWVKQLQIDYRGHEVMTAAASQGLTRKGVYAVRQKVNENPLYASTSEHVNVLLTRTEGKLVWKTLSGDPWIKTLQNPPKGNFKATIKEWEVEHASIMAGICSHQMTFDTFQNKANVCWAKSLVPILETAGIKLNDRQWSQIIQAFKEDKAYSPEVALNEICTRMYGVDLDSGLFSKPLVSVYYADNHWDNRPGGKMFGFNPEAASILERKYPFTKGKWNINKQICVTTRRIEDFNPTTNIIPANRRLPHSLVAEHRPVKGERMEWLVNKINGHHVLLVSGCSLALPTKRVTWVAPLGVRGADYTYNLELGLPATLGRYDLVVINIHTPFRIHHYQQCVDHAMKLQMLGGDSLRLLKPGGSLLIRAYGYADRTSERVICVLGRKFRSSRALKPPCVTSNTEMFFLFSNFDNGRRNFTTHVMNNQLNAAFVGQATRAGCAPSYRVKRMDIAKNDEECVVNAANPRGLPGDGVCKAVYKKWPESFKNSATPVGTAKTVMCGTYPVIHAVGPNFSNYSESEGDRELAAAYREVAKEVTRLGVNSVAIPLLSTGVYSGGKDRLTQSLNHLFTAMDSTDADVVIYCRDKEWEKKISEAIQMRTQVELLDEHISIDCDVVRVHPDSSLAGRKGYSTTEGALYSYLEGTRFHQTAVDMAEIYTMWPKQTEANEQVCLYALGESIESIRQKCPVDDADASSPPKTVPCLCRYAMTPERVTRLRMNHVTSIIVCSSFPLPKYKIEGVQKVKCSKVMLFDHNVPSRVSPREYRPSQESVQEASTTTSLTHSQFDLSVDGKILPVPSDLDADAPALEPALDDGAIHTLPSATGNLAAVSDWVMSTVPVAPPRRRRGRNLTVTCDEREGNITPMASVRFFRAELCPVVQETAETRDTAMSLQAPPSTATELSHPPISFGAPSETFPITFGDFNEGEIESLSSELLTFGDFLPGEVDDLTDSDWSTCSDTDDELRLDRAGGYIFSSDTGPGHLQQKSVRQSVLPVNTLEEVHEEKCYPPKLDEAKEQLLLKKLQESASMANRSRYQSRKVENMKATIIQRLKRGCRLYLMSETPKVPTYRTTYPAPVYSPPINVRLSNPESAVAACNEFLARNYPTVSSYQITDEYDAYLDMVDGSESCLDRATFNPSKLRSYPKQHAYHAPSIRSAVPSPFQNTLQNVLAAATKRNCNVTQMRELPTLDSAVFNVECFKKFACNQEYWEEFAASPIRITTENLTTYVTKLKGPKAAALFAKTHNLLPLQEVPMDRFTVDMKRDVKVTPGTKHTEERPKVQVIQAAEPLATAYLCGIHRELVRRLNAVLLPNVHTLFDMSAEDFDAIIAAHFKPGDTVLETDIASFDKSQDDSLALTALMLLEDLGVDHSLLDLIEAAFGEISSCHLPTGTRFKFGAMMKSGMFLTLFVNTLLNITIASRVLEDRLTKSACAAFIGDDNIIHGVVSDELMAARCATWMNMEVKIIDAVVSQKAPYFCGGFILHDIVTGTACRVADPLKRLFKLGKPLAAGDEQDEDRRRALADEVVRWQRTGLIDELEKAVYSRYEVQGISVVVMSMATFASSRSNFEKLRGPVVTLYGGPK
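Enzyme 150 nM, substrate 2.5 uM (both final); Tris-HCl 10 mM pH 8.0 + 0.01% Tween 20; cpd up to 25 uM, 7 pts; 15 min preinc., 1 h RT; fluorescence ex 525/em 598.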
nsP2 cell sec: cell-based CHIKV nsP2 protease inhibition, secondary; shares compounds with nsP2pro primary; cell-based CHIKV nsP2 protease reporter assay; Potency, µM (top dose mostly 51.1 µM), for inactives: at the top dose activity change, negative = inhibition, most hits filed as inhibitors; 450 compounds, 10% hits; AID 1964100; also: nearly all actives have a fitted effect of over 70% in size
CHIKV NSP2 FL: full-length CHIKV NSP2 protease inhibition, selectivity; 410 compounds, 39% hits; shares compounds with nsP2pro primary; AID 1964101; Full-length CHIKV NSP2 protease enzymatic counterscreen; Potency, µM (top dose mostly 50.7 µM), inactives show top-dose activity change, negative = inhibition, usual class: inhibitors; also: nearly all actives have a fitted effect of over 65% in size
Furin counterscr: human furin inhibition, counterscreen for nsP2pro inhibitors | shares compounds with nsP2pro primary | Recombinant human furin enzymatic counterscreen, fluorogenic substrate | Potency, µM (top dose mostly 50.6 µM), for the others: top-dose activity change, negative = inhibition, usual class: inhibitors | 410 compounds, 6% hits
nsP2 NS23 pep: nsP2pro inhibition on native NS2/3 peptide substrate; shares compounds with nsP2pro primary; 410 compounds, 34% hits; Potency, µM (doses to about 51 µM), for inactives: at the top dose activity change, negative = inhibition, actives largely listed as inhibitors; AID 1964103; Purified CHIKV nsP2 protease, endogenous NS2/3 peptide cleavage; also: nearly all actives have a fitted effect of over 55% in size
Papain cs: papain protease inhibition, counterscreen for nsP2pro inhibitors. Potency, µM (doses to about 51 µM), for the others: top-dose activity change, negative = inhibition, usual class: inhibitors. purified papain protease activity, enzymatic inhibition. 410 compounds, 5% hits. shares compounds with nsP2pro primary
nsP2pro confirm: confirmation of CHIKV nsP2 protease inhibitors | shares compounds with nsP2pro primary | Potency, µM (doses to about 25.5 µM), for inactives: at the highest dose activity change, negative = inhibition, actives largely listed as inhibitors | CHIKV nsP2 protease enzymatic activity, qHTS | 410 compounds, 43% hits; also: nearly all actives have a fitted effect of over 75% in size
HCV NS3 4A cs: selectivity counter-screen for CHIKV nsP2 protease inhibitors: HCV NS3/4A; Potency, µM (top dose mostly 50.9 µM), usual class: inhibitors; HCV NS3/4A protease biochemical counterscreen; 410 compounds, 20% hits; shares compounds with nsP2pro primary; also: nearly all actives have a fitted effect of over 55% in size
* hit, by the source's call; i = inactive; ? = inconclusive; [ ] = dose if it differs, or a comment. Many of the other results were omitted from the sample, so hits are more common in it than they were. Calls follow the shape of the full dose curve. % is scaled to controls: 0 for no effect and ±100 for the full control effect; potency is read from the fitted curve at half-maximal effect.

SMILES	nsP2pro primary	others
CC1=C(C(=O)O)N2C(=O)[C@@H](NC(=O)[C@H](N)c3ccccc3)[C@H]2SC1	0.313µM*	nsP2 cell sec=-5.8%;CHIKV NSP2 FL=0.3%;Furin counterscr=-8.8%;nsP2 NS23 pep=1.2%;Papain cs=-9.9%;nsP2pro confirm=-20.7%;HCV NS3 4A cs=i
Cc1ccc(NC(=O)CN2C(=O)N/C(=C\c3cccn3-c3ccc(P(=O)(O)O)cc3)C2=O)cc1	-10.9%
CC(C)=CCC1=C(O)c2ccccc2C(=O)C1=O	?	nsP2 cell sec=?;CHIKV NSP2 FL=?;Furin counterscr=-10.9%[100 µM];nsP2 NS23 pep=?;Papain cs=-27.2%[100 µM];nsP2pro confirm=-30.8%[50 µM];HCV NS3 4A cs=i
O=C(O)c1ccc(-c2ccc3ncnc(NCC4CCCO4)c3c2)o1 (stereo not given)	4.3%
O=[N+]([O-])c1ccc(O/N=[N+](\[O-])N2CCN(c3ncccn3)CC2)c([N+](=O)[O-])c1	-25.4%
O=C(Nc1nc(-c2ccccc2)cs1)c1ccncc1NS(=O)(=O)c1ccc2ccccc2c1	i
CCCCC(O)/C=C(C)/C=C/C=C/C(=O)N1CCCC1=O (stereo not given)	-2.5%
Cn1nc(C(C)(C)C)cc1C(=O)N[C@@H](Cc1cccc(Cl)c1)C(=O)NCC#N	0.5%
O=C(NC1CCCCC1)N[C@H]1CO[C@H]2[C@@H]1OC[C@@H]2n1cc(-c2ccccc2)nn1	-1.7%[39.2 µM]
CCc1ccccc1S(=O)(=O)Nc1cccn2nc(C(C)C)nc12	7.0%
Cc1cccc(CSc2nc3cccnc3n2Cc2ccc(C(=O)NCc3ccco3)cc2)c1	-9.5%
Cc1ccccc1CN1CCn2c(nn(CC3COc4ccccc4O3)c2=O)C1=O (stereo not given)	i
COc1ccnc(NC(=S)N2CCN(c3cccc(C(F)(F)F)c3)CC2)c1	1.8%
CN(C)CC(=O)O	-5.8%
CC(C)c1ccccc1-c1ncc(F)c(NCC2CCN(c3cccnc3)CC2)n1	1.4%
CCCC(=O)O[C@]1(C(=O)CC)CC[C@H]2[C@@H]3CCC4=CC(=O)CC[C@]4(C)[C@H]3[C@@H](O)C[C@@]21C	-3.9%
O=C(/C=C/c1ccc(O)c(O)c1)O[C@H]1[C@@H]2C=CO[C@@H](O[C@@H]3O[C@H](CO)[C@@H](O)[C@H](O)[C@H]3O)[C@@H]2[C@@]2(CO)O[C@@H]12	-7.4%[10 µM]
CC(C)C[C@H](N)c1nnc(SCc2ccc(Cl)cc2Cl)o1	?	nsP2 cell sec=30.9%
C[C@@H]1C[C@@H](O)[C@@]23CO[C@]2(CO)CCC[C@@H]3[C@@]12C[C@@H](c1ccoc1)OC2=O	?	nsP2 cell sec=-6.5%[33.5 µM];CHIKV NSP2 FL=-0.6%[33.5 µM];Furin counterscr=7.3%[33.5 µM];nsP2 NS23 pep=-5.4%[33.5 µM];Papain cs=-6.0%[33.5 µM];nsP2pro confirm=-20.9%[16.7 µM];HCV NS3 4A cs=i
CCC1(O)CCC12CCN(C(=O)c1ccco1)CC2 (stereo not given)	-9.2%
CCOC(=O)N1CCC(NCCNC(=O)c2ccccc2C)CC1	-11.3%
Oc1cc2c(cc1CN1CCN(c3ncccn3)CC1)OCO2	10µM*	nsP2 cell sec=-28.7%;CHIKV NSP2 FL=?;Furin counterscr=-3.9%;nsP2 NS23 pep=16.3µM*;Papain cs=-3.4%;nsP2pro confirm=7.11µM*;HCV NS3 4A cs=?
O=C(CSc1nc2ccccc2[nH]1)N1CCOCC1	-6.5%
C[C@@H]1O[C@@H](O[C@H]2[C@H](O[C@H]3CC[C@@]4(C)C(CC[C@]5(C)C4CC=C4[C@@H]6CC(C)(C)CC[C@]6(C(=O)O[C@@H]6OC[C@H](O)[C@H](O)[C@H]6O[C@@H]6O[C@@H](C)[C@H](O[C@@H]7O[C@H](CO)[C@@H](O)[C@H](O)[C@H]7O)[C@H](O)[C@H]6O)[C@H](O)C[C@]45C)C3(C)C)O[C@H](CO)[C@@H](O[C@@H]3OC[C@@H](O)[C@H](O)[C@H]3O)[C@@H]2O)[C@H](O)[C@H](O)[C@H]1O (stereo not given in full)	14.0%[5.1 µM]
OCc1ccc(-c2ccc3ncnc(NCc4nccs4)c3c2)o1	8.91µM*	nsP2 cell sec=?;CHIKV NSP2 FL=10.3µM*;Furin counterscr=-13.2%;nsP2 NS23 pep=20.6µM*;Papain cs=17.1%;nsP2pro confirm=?;HCV NS3 4A cs=3.66µM*
